Most compounds without a hit are left out; they make up all but 2.5% or so of the library.
pAkt inh: Akt phosphorylation inhibition; Neuro2A IGF-stimulated pAkt S473 HTRF, 20 min; stronger effect = lower value; activity change, % for hits at 50 µM; actives 0.32% (n = 360,000); AID 651550; in the data active means activity change below about -80%; inconclusive means mostly about -51% to -80%
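Neuro2A cells in DMEM with 0.5% FBS, overnight at 37 deg C, given compound at single 50 µM final, then IGF (6 nM final) for 20 min at 37 deg C. Lysed; phospho-Akt Ser473 by HTRF after 24 h, 665/615 ratio.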
TDP43 rescue: rescues yeast growth from TDP-43 toxicity; TDP-43 expressing yeast growth rescue, BacTiter-Glo, 24 h; Potency, µM (highest dose often 46.1 µM), most hits filed as activators; actives 1.8% (n = 410,000); further: nearly all actives have a fitted effect of over 50% in size
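Galactose-induced TDP-43 yeast, OD600=0.02, compound pinned; 24 hr, 30 deg C; BacTiter-Glo luminescence for growth. Inhibitors of TDP-43 toxicity read as activators.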
Mito fusion yeast: mitochondrial division inhibition or fusion activation. Potency, µM (doses to about 46.1 µM), usual class: activators. S. cerevisiae fusion-defective mutant growth rescue, CellTiterGlo 48 h. actives 0.23% (n = 320,000). AID 485298; further: nearly all actives have a fitted effect of over 45% in size
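Growth-rescue viability read-out: after 48 h at the non-permissive 37C in glycerol/ethanol YPEG, yeast mitochondrial fusion mutants are measured by CellTiterGlo luminescence; compounds (23 nl pinned per well) restoring growth score as division inhibitors or fusion activators.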
CCT modulator: modulators of cytosolic chaperonin (CCT/TRiC) activity | activity change, % (test concentration not listed), hits read low | purified chaperonin ATPase assay, HTRF ADP detection, 30 min | actives 0.3% (n = 360,000); in the data active means activity change below about -30%
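ATPase activity: ADP formed was measured by HTRF Transcreener (665/615 nm ratio) after 30 min at 37 deg C with 10 uM ATP. Compounds screened at one 76 uM concentration against 40 or 20 nM TRiC in Tris pH 7.4/KCl/MgCl2/DTT buffer.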
Apoferritin bind: candidate novel general anesthetic via apoferritin binding; P02791; apoferritin/1-aminoanthracene competitive binding, fluorescence; Potency, µM (highest dose often 77.5 µM), actives largely listed as inhibitors; actives 0.074% (n = 350,000); further: nearly all actives have a fitted effect of over 20% in size
Target sequence (P02791 2-175 limits assumed): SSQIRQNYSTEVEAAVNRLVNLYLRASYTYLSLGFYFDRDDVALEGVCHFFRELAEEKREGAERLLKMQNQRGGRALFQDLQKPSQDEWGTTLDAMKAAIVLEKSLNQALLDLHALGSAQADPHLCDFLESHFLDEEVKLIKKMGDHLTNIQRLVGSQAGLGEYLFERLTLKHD
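Probe: 1-aminoanthracene (50% saturated, PBS). Protein: horse-spleen apoferritin, 10 uM. Incubation: 10 min, room temperature. Detection: 380 nm excitation, 535 nm emission. Analysis: normalized response, four-parameter Hill.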
aSyn yeast inh: alpha-synuclein toxicity inhibition in yeast. Potency, µM (series often up to 46.1 µM), hits mostly activators. Yeast expressing alpha-synuclein, growth rescue, BacTiter-Glo, 24 h. actives 0.14% (n = 370,000); further: nearly all actives have a fitted effect of over 65% in size
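Screening used galactose-induced yeast with toxic alpha-synuclein levels, exposed to compound for 24 hr at 30 deg C. Cell growth, read with BacTiter-Glo luminescence, gave the measured signal.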
Numbers stand for hits; i = inactive; ? = inconclusive; nt = not tested or not shown; [ ] = remark or other dose. Unless noted, the call rests on the fitted dose curve; in most records, active means well fitted curve in the direction sought with a large enough effect; inconclusive means small, poorly fitted or top-dose-only effect, or another doubt; inactive means no such curve, though single readings can be large; an effect the other way counts as inactive or inconclusive.

SMILES	pAkt inh	TDP43 rescue	Mito fusion yeast	CCT modulator	Apoferritin bind	aSyn yeast inh
CCOc1ccc(NC(=O)c2nc(S(=O)(=O)Cc3ccccc3C)ncc2Cl)cc1	nt	nt	nt	nt	nt	i
Cc1ccc(-c2ccc(=O)n(CC(=O)Nc3ccc(C)cc3Cl)n2)cc1	nt	i	nt	nt	10µM	nt
CCCCOc1ccc(CC(=O)N(C)O)cc1	nt	nt	nt	nt	nt	i
COc1ccccc1-c1nnc(-c2ccc(N3CCOCC3)cc2)o1	i	13µM	i	i	i	i
CCOc1ccc(Nc2oc(/C=C/c3cc(OC)c(OC)c(OC)c3)nc2C#N)cc1	nt	i	nt	nt	i	nt
Oc1ccc(Br)cc1-c1ccn[nH]1	i	12.6µM	i	i	i	i
CCCCCC(=O)NNC(=S)NC(=O)c1cccc([N+](=O)[O-])c1	i	?	i	i	i	15.8µM
CCOC(=O)c1c(C)[nH]c(C(=O)/C(C#N)=C/c2ccc(OCC)cc2)c1C	i	15.8µM	i	-118.8	i	i
O=C(NNc1cc(Cl)cc(Cl)c1)C1CCC1	i	i	i	i	i	i
CN1CCN(Cc2cc(=O)oc3ccc(Cl)cc23)CC1	-104%	i	i	i	i	i
Cc1cc(C)c(S(=O)(=O)NCCc2cc3c(C)ccc(C)c3[nH]c2=O)c(C)c1	nt	i	nt	nt	i	nt
CCCCN(C)C(=O)C1CCCN(S(=O)(=O)c2ccc3c(c2)CC(C)N3C(=O)C2CC2)C1 (centres undefined)	i	i	1.1µM	i	i	i
O=C(CC(=O)c1cc(Cl)ccc1O)c1ccccc1	i	10µM	i	i	i	?
Cc1c(C(=O)OCCOc2ccccc2)[nH]c2c1C(=O)CCC2	i	22µM	i	i	i	i
CCOC(=O)/C=C(\C)Sc1cc(=O)oc2ccccc12	i	14µM	i	i	i	i
COc1cc(OC)cc(-c2c(-c3cccs3)c3cc(-c4ccc(CN5CCOCC5)cc4)ccc3n2C)c1	i	22µM	nt	i	nt	i
COc1ccc(C(=O)Nc2cc(-c3cccc(C)c3)nn2-c2ccccc2)cc1	nt	i	nt	nt	i	nt
FC(F)(F)c1cccc(N2CCN(c3ncnc4c3nc3n4CCCC3)CC2)c1	nt	16µM	nt	nt	i	nt
c1ccc(-c2nc(NCc3cccs3)c3ccccc3n2)cc1	i	i	i	-48	i	i
Cc1ccc(CNC(=O)C2c3ccccc3C(=O)N3CCc4ccccc4C23)o1 (centres undefined)	-100%	i	i	i	i	i
Cc1nn2c(=O)cc(COC(=O)c3ccc(NC(=O)COc4ccccc4F)cc3)nc2s1	nt	i	nt	nt	i	nt
COc1ccc(CC(=O)N2CCc3ccccc32)cc1	i	?	i	i	i	i
COc1ccccc1OCC(=O)N/N=C/C=C/c1ccc([N+](=O)[O-])o1	i	12.6µM	?	i	i	?
O=C(NCC(c1cccnc1)N1CCN(Cc2ccccc2)CC1)C(=O)Nc1ccc(Cl)cc1 (centres undefined)	nt	i	nt	nt	i	nt
COc1ccc(CN(C)C(=S)Nc2ccc(Cl)cc2)cc1	i	i	i	i	i	i
SMILES	pAkt inh	TDP43 rescue	Mito fusion yeast	CCT modulator	Apoferritin bind	aSyn yeast inh
Nc1cccc(/C=C2\C=Cc3ccccc32)c1	nt	nt	nt	nt	nt	i
Nc1nc(SCc2ccc(F)cc2)ns1	i	12.6µM	i	i	?	i
CCOC(=O)c1cnc(-n2cc(C)cn2)nc1Nc1ccccc1OCC	i	20µM	i	i	i	i
COc1ccc2cc(C3(C)NC(=O)N(CC(=O)NCCC4=CCCCC4)C3=O)ccc2c1 (centres undefined)	i	i	i	i	i	i
Cc1ccc(-c2ccc(/C=N/O)o2)cc1[N+](=O)[O-]	i	13µM	i	i	?	i
O=C1c2ccccc2NC(c2cc(Br)c3c(c2)OCO3)N1Cc1ccco1 (centres undefined)	nt	nt	nt	nt	nt	i
CCc1cc(/C=C/c2ccnc3ccccc23)ccc1N(C)C	nt	nt	nt	nt	nt	i
Cc1ccc(S(=O)(=O)CCC(=O)c2cccc([N+](=O)[O-])c2)cc1	i	18µM	i	i	?	i
CCN(CC)C(=O)CSc1nc2cc3c(cc2c(=O)n1Cc1ccco1)OCO3	i	i	i	-34	i	i
COc1ccc(CC(=O)N(C)CC(=O)Nc2ccccc2SC)cc1	i	i	i	-45.7	i	i
COC(=O)c1scc(-c2ccc(C)cc2)c1S(=O)(=O)Nc1cc(C)c(Cl)cc1OC	nt	i	nt	nt	i	nt
N#C/C=C1\n2c(nc3ccccc32)OC12CCCCC2	i	16µM	i	i	i	i
Cc1ccc(C(=O)Nc2cc(Cl)ccc2-n2cncn2)s1	i	?	i	i	nt	i
O=S(=O)(NCCc1csc(-c2cccnc2)n1)c1ccc2c(c1)OCCO2	i	i	i	i	i	i
O=C(CSCc1ccccc1Cl)N/N=C/c1ccco1	i	13µM	i	i	?	i
S=c1[nH]nc(-c2cnccn2)n1-c1ccccc1	i	i	i	i	i	i
CN(C)Cc1ccccc1-c1cc(N(C)C)ncn1	nt	nt	nt	nt	i	nt
O=C(NC(=S)Nc1ccccc1N1CCCC1)c1cccc(F)c1	i	i	i	i	?	i
O=C(CNc1cccc2ccccc12)N/N=C/c1ccc([N+](=O)[O-])o1	i	20µM	i	i	?	i
Cc1nc(=S)c2ccccc2[nH]1	nt	i	i	i	i	i
O=C(N/N=C/c1cc(Br)ccc1O)c1ccccc1Cl	i	14.1µM	i	i	i	10µM
Nc1nc(-c2ccco2)nn1C(=O)c1ccc(F)cc1	i	11µM	i	i	i	i
Cc1ccc(S(=O)(=O)Nc2cccnc2Oc2ccc(Cl)cc2)cc1	i	20µM	?	i	i	i
CCCC(=O)NC(=S)NNC(=O)c1ccc([N+](=O)[O-])cc1	i	i	i	i	i	20µM
CCn1c(/C=C/c2ccc(F)cc2)nc2ccccc2c1=O	i	22µM	i	i	i	i
SMILES	pAkt inh	TDP43 rescue	Mito fusion yeast	CCT modulator	Apoferritin bind	aSyn yeast inh
OC(COc1ccc2ccccc2c1Cl)CN1CCOCC1 (centres undefined)	i	i	i	-31.8	i	i
COc1cc(Cl)c(C)cc1Nc1ncnc2c1nc1n2CCCC1	nt	i	nt	nt	i	nt
CCc1ccc2oc(-c3cc(N)ccc3O)nc2c1	i	?	i	i	i	i
COc1cccc([C@@H]2Oc3ccc(OC)cc3/C(=N/O[C@@H](C)c3cn([C@H]4COC[C@H]4O)nn3)[C@@H]2O)c1	nt	nt	nt	nt	i[15.3 µM]	nt
Cc1cc(C)cc(OCC(=O)NNC(=O)c2cc(C)[nH]n2)c1	i	i	i	i	i	i
CCOC(=O)Cn1nnc(-c2cc(OC)c(OC)c(OC)c2)n1	i	i[9.22 µM]	i	i	i	i
CC(C)C(O)(C#CCN1CCCCCC1)c1ccccc1 (centres undefined)	i	i	i	-38	i	i
CCOC(=O)c1nc(Nc2ccc(C(=O)OC(C)C)cc2)c2ccccc2n1	nt	i	nt	nt	?	nt
C(=C\c1c[nH]c2ccccc12)/c1ccc2ccccc2n1	nt	nt	nt	nt	nt	i
O=C(OCc1ccc([N+](=O)[O-])cc1)C1CCN(S(=O)(=O)c2ccccc2)CC1	i	10µM	i	i	i	i
